High-throughput results (PubChem)
An excerpt weighted towards active compounds, which were near 1.2% of everything screened.
RGS16-Gao HTS = regulators of human RGS16-Galphao interaction; binding response (% of control), % at 10 µM; 220,000 compounds, 0.38% hits; bead-based flow cytometry RGS16-Galphao binding, fluorescence; actives lie on both sides; AID 1441; O15492+P09471;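 also: Galphao activated by GDP with aluminum fluoride before binding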
Target sequence (O15492 whole entry, looked up): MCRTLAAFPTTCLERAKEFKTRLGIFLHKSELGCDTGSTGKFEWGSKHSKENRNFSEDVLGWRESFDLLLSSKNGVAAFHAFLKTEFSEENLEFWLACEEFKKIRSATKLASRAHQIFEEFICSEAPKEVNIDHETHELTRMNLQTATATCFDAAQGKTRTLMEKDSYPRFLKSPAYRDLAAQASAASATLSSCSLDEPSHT
Target sequence (P09471 whole entry, looked up): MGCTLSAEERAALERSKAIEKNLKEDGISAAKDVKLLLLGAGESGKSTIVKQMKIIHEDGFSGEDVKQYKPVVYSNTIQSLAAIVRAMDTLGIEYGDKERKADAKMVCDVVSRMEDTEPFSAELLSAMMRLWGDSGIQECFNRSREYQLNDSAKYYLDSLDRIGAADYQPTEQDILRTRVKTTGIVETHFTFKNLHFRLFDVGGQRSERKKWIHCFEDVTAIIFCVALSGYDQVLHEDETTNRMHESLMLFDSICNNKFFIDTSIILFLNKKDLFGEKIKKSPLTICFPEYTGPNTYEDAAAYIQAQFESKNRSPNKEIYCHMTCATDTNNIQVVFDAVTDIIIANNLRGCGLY
RGS8-Gao = modulates binding of RGS8 to human Galphao. P09471. multiplexed bead flow cytometry; actives lie on both sides. response (percent of control binding), % at 10 µM. 220,000 compounds, 0.34% hits; in the data active = response below about 60% or above about 140%; inactive = in between;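 also: Galphao activated as the GDP aluminium fluoride complex binding bead-coupled RGS8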
Target sequence (P09471 whole entry, looked up): as above
Avidin fluor = avidin bead compound fluorescence profile; AID 1775; fluorescence (KMESF) at 10 µM; Avidin beads, compound fluorescence 488/530 nm, flow cytometry; hits give high values; 220,000 compounds, 0.38% hits; in the data active = fluorescence above about 47
RGS4-Gao reg = human RGS4-Galphao interaction regulation | P09471 | Multiplexed bead flow cytometry, RGS4-Galphao binding; actives lie on both sides | binding response (% of control), % at 10 µM | 220,000 compounds, 0.33% hits; in the data active = binding response below about 49% or above about 150%; inactive = in between;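 also: fluorescent Galphao activated with aluminum fluoride binding bead-coupled RGS4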
RGS7-Gao reg = human RGS7-Galphao interaction regulation | P09471 | Multiplexed bead flow cytometry, RGS7-Galphao binding; actives lie on both sides | binding response (% of control), % at 10 µM | 220,000 compounds, 0.35% hits | AID 1439; in the data active = binding response below about 49% or above about 150%;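 also: fluorescent Galphao held in activated GDP-AlF4 state binding bead-coupled RGS7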
GSH fluor = compound fluoresces at 488/530 nm on GSH beads | GSH beads flow cytometry, compound fluorescence 488/530 nm; hits give high values | fluorescence (KMESF) at 10 µM | 190,000 compounds, 0.25% hits; in the data active = fluorescence above about 89;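 also: glutathione beads carrying GST-tagged Bcl family fusion proteins plus one bare bead set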
RGS-Gao = RGS4-Galphao interaction regulator (human). AID 1504. 1,600 compounds, 99% hits. multiplexed bead flow cytometry, RGS–Galpha-o binding. shares compounds with RGS16-Gao HTS. RGS4–Galpha-o binding response, % at 10 µM;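 also: fluorescently labeled Galpha-o bound to GDP with aluminium fluoride binding biotinylated RGS beads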
Biotin-avidin = counter-screen: compounds disrupting biotin binding to avidin beads. shares compounds with RGS16-Gao HTS. streptavidin beads, fluorescein-biotin binding, flow cytometry. inhibition, % at 10 µM. 1,700 tested, under 10 active;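 active = inhibition above 50%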;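 also: median green fluorescence of gated singlet beads compared with DMSO control wells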
RGS8-Gao confirm = confirmation of regulators of human RGS8-Galphao interaction. shares compounds with RGS16-Gao HTS. bead-based flow cytometry RGS8-Galphao binding, fluorescence; actives lie on both sides. binding response (% of control), % at 10 µM. 1,700 compounds, 3% hits. AID 1836; in the data active = binding response below about 72% or above about 130%; inactive = in between;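 also: Galphao activated as GDP AlF4 complex before binding bead RGS8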
RGS7-Gao confirm = confirmation of regulators of human RGS7-Galphao interaction | response (percent of control binding), % at 10 µM | 1,700 compounds, 7.8% hits | AID 1837 | bead-based flow cytometry RGS7-Galphao binding; actives lie on both sides | shares compounds with RGS16-Gao HTS; in the data active = response below about 75% or above about 130%; inactive = in between;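 also: fluorescent Galphao activated with GDP and aluminum fluoride binding bead-coupled RGS7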
RGS16-Gao single = confirmation of regulators of human RGS16-Galphao interaction; response (% of control binding), % at 10 µM; 1,700 compounds, 4% hits; bead-based flow cytometry, RGS16-Galphao binding; actives lie on both sides; AID 1838; shares compounds with RGS16-Gao HTS; in the data active = response below about 74% or above about 130%; inactive = in between;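 also: Galphao activated as the GDP aluminium fluoride complex binding bead-coupled RGS16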
RGS4-Gao single = RGS4-Galphao interaction regulation, single point confirmation; shares compounds with RGS16-Gao HTS; RGS4-Galphao binding, multiplexed bead flow cytometry; actives lie on both sides; binding response (% of control), % at 10 µM; 1,700 compounds, 4% hits; AID 1840; in the data active = binding response below about 74% or above about 130%; inactive = in between
RGS19-Gao single = confirmation of regulators of human RGS19-Galphao interaction; shares compounds with RGS16-Gao HTS; 1,700 compounds, 5% hits; bead-based flow cytometry RGS19-Galphao binding; actives lie on both sides; response (percent of control binding), % at 10 µM; in the data active = response below about 50% or above about 160%; inactive = in between
Each line names hits and unclear results; the compound was inactive in the other large screens (follow-up assays come after a bar, where shown); [ ] = another dose, or the depositor's remark. Unless noted, no rule for the calls is given here.

CCn1c(SCC(=O)Nc2nnc(C)s2)nnc1-c1ccncc1	none (no result: RGS16-Gao HTS, RGS8-Gao, Avidin fluor, RGS4-Gao reg, RGS7-Gao reg) | Biotin-avidin inactive | RGS8-Gao confirm inactive | RGS7-Gao confirm inactive | RGS16-Gao single inactive | RGS4-Gao single inactive | RGS19-Gao single inactive
N#CC(C(=O)Nc1cccc(Cl)c1)=C1Nc2ccccc2N1	none
Cc1ccc2c(c1)cc(CN(Cc1ccco1)C(=O)COc1ccccc1)c1nnnn12	Avidin fluor 102, RGS7-Gao reg 159[activator] | RGS-Gao 126 | Biotin-avidin inactive | RGS8-Gao confirm inactive | RGS7-Gao confirm inactive | RGS16-Gao single inactive | RGS4-Gao single inactive | RGS19-Gao single inactive
CCCCOC(=O)C(NC(=O)c1ccccc1)=C(C)C	RGS16-Gao HTS -33, RGS8-Gao 5.2, RGS4-Gao reg -36, RGS7-Gao reg -16 (no result: Avidin fluor) | Biotin-avidin inactive | RGS8-Gao confirm inactive | RGS7-Gao confirm inactive | RGS16-Gao single inactive | RGS4-Gao single inactive | RGS19-Gao single inactive
O=c1c2ccccc2nc(/C=C/c2ccc3c(c2)OCO3)n1CCCO	Avidin fluor 107, RGS7-Gao reg 167.6[activator] | RGS-Gao 109.0 | Biotin-avidin inactive | RGS8-Gao confirm inactive | RGS7-Gao confirm inactive | RGS16-Gao single inactive | RGS4-Gao single inactive | RGS19-Gao single inactive
CCc1cc2c(=O)[nH]c(Cc3ccc(OC)cc3)nc2s1	RGS16-Gao HTS 16 | RGS-Gao 89 | Biotin-avidin inactive | RGS8-Gao confirm inactive | RGS7-Gao confirm inactive | RGS16-Gao single inactive | RGS4-Gao single inactive | RGS19-Gao single inactive
Cc1ccsc1C1C2=C(CCCC2=O)Nc2ncnn21 (stereo not drawn)	none
COc1ccccc1NC(=O)C1CCCCC1	Avidin fluor 90, RGS7-Gao reg 158.4[activator] | RGS-Gao 106.8
Cc1ccccc1/C=C/c1nc2ccccc2c(=O)[nH]1	RGS16-Gao HTS 14, RGS8-Gao 42, RGS4-Gao reg 7.3, RGS7-Gao reg inconclusive (no result: GSH fluor) | Biotin-avidin inactive | RGS8-Gao confirm inactive | RGS7-Gao confirm inactive | RGS16-Gao single inactive | RGS4-Gao single inactive | RGS19-Gao single inactive
O=C(c1cc2c(s1)-c1ccccc1S(=O)(=O)C2)N1CCN(Cc2ccccc2)CC1	Avidin fluor 151, RGS7-Gao reg 276[activator] | RGS-Gao 132 | Biotin-avidin inactive | RGS8-Gao confirm inactive | RGS7-Gao confirm inactive | RGS16-Gao single inactive | RGS4-Gao single inactive | RGS19-Gao single inactive
COc1nc(N)nc(NC23CC4CC(CC(C4)C2)C3)n1	none
CNc1nc(SCC(=O)OC)nc(N2CCOCC2)n1	none
COc1ccc(/C=C\C(=O)NCc2ccc3c(c2)cc(C)n3C)cc1OC	RGS16-Gao HTS 23 | RGS-Gao 79
CC(O)c1cccc(NC(=O)CCCc2ccccc2)c1 (stereo not drawn)	none
CC(C)CCn1c(CN2CCN(Cc3ccccc3)CC2)nc2c1c(=O)[nH]c(=O)n2C	RGS8-Gao 145.0[activator] | RGS-Gao 134.9 | Biotin-avidin inactive | RGS8-Gao confirm inactive | RGS7-Gao confirm inactive | RGS16-Gao single inactive | RGS4-Gao single inactive | RGS19-Gao single inactive
Cc1c(NC(=O)Nc2ccc3c(c2)OCO3)c(=O)n(-c2ccccc2)n1C	Avidin fluor 149, RGS7-Gao reg 227[activator] | RGS-Gao 122 | Biotin-avidin inactive | RGS8-Gao confirm inactive | RGS7-Gao confirm inactive | RGS16-Gao single inactive | RGS4-Gao single inactive | RGS19-Gao single inactive
CCOC(=O)/C=C(\C)Sc1cc(O)c2ccccc2c1O	RGS16-Gao HTS 11, RGS8-Gao 50, RGS7-Gao reg inconclusive (no result: GSH fluor) | RGS-Gao 81
COCCCNC(CC(=O)Nc1ccc(OC)cc1OC)C(=O)O (stereo not drawn)	none (no result: RGS16-Gao HTS, RGS8-Gao, Avidin fluor, RGS4-Gao reg, RGS7-Gao reg) | Biotin-avidin inactive | RGS8-Gao confirm inactive | RGS7-Gao confirm inactive | RGS16-Gao single inactive | RGS4-Gao single inactive | RGS19-Gao single inactive
Cc1nn(C)c(C(=O)N/N=C/c2ccc(Br)cc2)c1Cl	RGS8-Gao 58, RGS4-Gao reg 46, RGS7-Gao reg 40 | Biotin-avidin inactive | RGS8-Gao confirm inactive | RGS7-Gao confirm inactive | RGS16-Gao single inactive | RGS4-Gao single inactive | RGS19-Gao single inactive
C#CCNC(=O)C1=C[C@@H](C2CC2)[C@H](CCCO)[C@@H](OCC)O1	RGS16-Gao HTS 0.9, RGS8-Gao 8.9, RGS4-Gao reg 4.8, RGS7-Gao reg -5.5 | Biotin-avidin inactive | RGS8-Gao confirm inactive | RGS7-Gao confirm inactive | RGS16-Gao single inactive | RGS4-Gao single inactive | RGS19-Gao single inactive
COC(=O)[C@H]1C2CCC(C(=O)OC)(CC2)[C@H]1C(=O)OC	none
COc1ccc(C(=O)c2ccc(Br)cc2)cc1	none
CN(C)CCNC(=O)/C(=C/c1ccc(-c2ccc(Cl)cc2)o1)NC(=O)c1ccccc1	RGS8-Gao 163[activator], RGS4-Gao reg 183[activator], RGS7-Gao reg 186[activator] | Biotin-avidin inactive | RGS8-Gao confirm inactive | RGS7-Gao confirm inactive | RGS16-Gao single inactive | RGS4-Gao single inactive | RGS19-Gao single inactive
